# Assay results: ChEMBL document CHEMBL3988442, “University of Dundee, Small-Polar-MMV Screening Library” (2021)
# Columns and labels:
# [1] = biological target: T1, Aspartate--tRNA(Asp/Asn) ligase (Mycobacterium tuberculosis (strain ATCC 25618 / H37Rv)) (UniProt P9WFW3); assay: Assay for Asp RNA synthetase-1 from Mycobacterium tuberculosis; type: functional; design: scale not given: direction of the effect not stated beside the values; conditions: 30 µM; note: in the data most compounds retested in dose-response had high values
# T1 sequence (whole entry): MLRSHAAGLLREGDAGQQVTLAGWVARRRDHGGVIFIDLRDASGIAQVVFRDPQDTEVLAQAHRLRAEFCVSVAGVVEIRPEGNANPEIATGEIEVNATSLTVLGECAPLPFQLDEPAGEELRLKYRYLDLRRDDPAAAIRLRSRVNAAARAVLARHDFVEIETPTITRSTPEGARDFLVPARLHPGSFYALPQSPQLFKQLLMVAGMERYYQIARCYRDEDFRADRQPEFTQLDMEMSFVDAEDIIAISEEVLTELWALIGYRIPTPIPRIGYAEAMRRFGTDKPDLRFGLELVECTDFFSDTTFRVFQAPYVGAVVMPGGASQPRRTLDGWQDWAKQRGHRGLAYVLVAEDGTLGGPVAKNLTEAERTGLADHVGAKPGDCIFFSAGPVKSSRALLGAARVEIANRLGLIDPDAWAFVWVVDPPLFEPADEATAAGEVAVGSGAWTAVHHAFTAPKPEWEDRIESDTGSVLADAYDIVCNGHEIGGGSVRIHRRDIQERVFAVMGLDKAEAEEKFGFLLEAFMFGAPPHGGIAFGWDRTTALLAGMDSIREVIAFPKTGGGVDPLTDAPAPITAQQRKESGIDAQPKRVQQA
# [2] = biological target: Shiga toxin 2 (Escherichia coli O157:H7) (UniProt P09385+P09386); assay: E. coli 0.157:H7 Shiga Toxin SOP - stx2 screening assay; type: functional; design: scale not given: direction of the effect not stated beside the values; conditions: 30 µM
SMILES,Percent Effect [1] [%],Percent Effect [2] [%]
Cc1nn(C)c(C)c1C1CCCN1C(=O)c1ccc(Cl)o1 (centres undefined),-1.9,-17.4
CN(Cc1cccs1)C(=O)CS(=O)(=O)Cc1ccc(Cl)c(Cl)c1,3.86,0.473
Cc1nc(CN(C)C(=O)Nc2cnn(CC3CCCO3)c2)cs1 (centres undefined),2.17,-5.02
Cc1ccc(C(=O)N2CCn3cc(CN(C)Cc4ccco4)nc3C2)o1,-0.889,-35.1
O=C([C@H]1C[C@@H]2CCN(C3CCOCC3)C[C@@H]2O1)N1CCOCC1,1.17,-10.3
CC(C)c1ccsc1C(=O)N1CCCN(Cc2cscn2)CC1,6.6,14.7
Cc1oncc1C(=O)N1CCC2(C1)CN(c1cccnc1)C(=O)CN2C (centres undefined),-6.17,-13.7
CC(C)c1cc(NC(=O)CN2CCC(N3CCCCC3)CC2)on1,0.301,-28.7
CCOc1ncccc1NC(=O)c1cc(C)c(C)s1,-2.03,3.75
COc1ccc2c(O)c(NC(=O)NCC3CC3)cnc2c1,1.09,-13.7
CCC1c2ccsc2CCN1C(=O)NCc1ccccn1 (centres undefined),-0.144,-4.32
CCc1nc2n(n1)CC(NCc1ncc(-c3ccccc3)o1)CC2 (centres undefined),0.562,9.14
CN1CCC(c2cccc(Cc3ccc(F)cc3)n2)CC1,-0.194,-29.1
O=C(c1cnoc1)N1CCC[C@]2(C[C@@H](OCc3ccccn3)CO2)C1,-4.58,-20.4
COCCN1C[C@H]2[C@@H](C1)N(Cc1ccc(C)o1)CC[C@H]2OC,-3.26,-28.9
CNc1cc(CNC(=O)c2ccccn2)nc(-c2ccncc2)n1,-1.21,5.89
Cn1cc(CN2CCn3cc(CNC(=O)C4CCC4)nc3C2)cn1,1.34,-6.29
